Assay [1] has as its system Human papillomavirus type 1a protein E7 (residues 44-93). Kind of assay: small molecules binding HPV E7 44-93 – biochemical, small-molecule microarray, residues 44-93, 635 nm fluorescence, primary screen (AID 1108).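 Note: E7 fragment applied at 1 µg/mL in TBST for 1 h at 4 C; score combines spot fluorescence with its signal to noise ratio.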 To be noted: fluorescence 635 nm, higher = more signal.
Assay [2] in a line: hepatitis C replication reporter changes, two-sided – Huh7 cells, luciferase reporter, HCV replication inhibitor project, primary screen (AID 1109).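 Note: huh7 hepatoma cells harbouring a luciferase neomycin HCV replicon reporter; luciferase luminescence as measure of HCV replicon replication; test concentration not given here.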 The settings on record: Huh7 HCV replicon luciferase reporter, 48 h; higher = more signal. Background: In a reporter assay the amount or activity of a reporter protein is the signal.
Assay [3] addresses Left-right determination factor 2 (Homo sapiens) (UniProt O00292). The experiment in a line: small molecules binding LEFTY2 protein – biochemical, small-molecule microarray, 635 nm fluorescence scan, primary screen (AID 1110). The settings on record: higher = more signal.
Assay [4] deals with Calmodulin-1 (Homo sapiens) (UniProt P0DP23). Kind of assay: small molecules binding calmodulin-1 with EGTA – biochemical, small-molecule microarray, Cy5-labelled CALM1, profiling panel (AID 1111).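 Note: labelled calmodulin applied in Tris saline Tween buffer holding calcium plus EGTA and DTT.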 To be noted: Cy5-CALM1 binding fluorescence, higher = more signal.
For assay [5] the target is unchanged. The experiment in a line: small molecules binding Ca-loaded calmodulin-1 – biochemical, small-molecule microarray, Cy5-labelled CALM1, plus calcium, artefact control for SMM control-protein annotation, profiling panel (AID 1112).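 Note: score merges spot fluorescence with signal to noise from triplicate slides.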 The settings on record: Cy5-CALM1 binding fluorescence, higher = more signal.
Assay [6] is described as follows: probe aWnt5a binding to arrayed compounds – biochemical, biotinylated probe, 635/667 nm fluorescence, primary screen (AID 1113).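 Note: score merges 667 nm fluorescence intensity with signal-to-noise per printed feature.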 To be noted: small-molecule microarray, higher = more signal.
The nature of assay [7]: probe aShh binding to arrayed compounds – biochemical, biotinylated probe, 635/667 nm fluorescence, primary screen (AID 1114).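 Note: probe is biotin-labelled aShh protein from a stem cell growth factor screen; measures binding of labelled protein to compounds printed on the slide; score merges feature fluorescence at 667 nm with signal-to-noise.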 The settings on record: small-molecule microarray, higher = more signal.
A short description of assay [8]: probe aNog binding to arrayed compounds – biochemical, biotinylated probe, 635/667 nm fluorescence, primary screen (AID 1115).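 Note: probe is biotinylated aNog protein used at 0.15 µg/mL for 1 h at 4 C; z-score combines 667 nm fluorescence of each spot with its signal to noise.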 To be noted: small-molecule microarray, higher = more signal.
Assay [9] has as its target Torsin-1A-interacting protein 1 (Homo sapiens) (UniProt Q5JTV8). The experiment in a line: compound microarray binding of lysate hLAP1 – cell lysate, small-molecule microarray, COS7 lysate, 635/667 nm fluorescence, primary screen (AID 1116). The settings on record: 635 nm fluorescence, higher = more signal.
Assay [10] has as its target Alpha-bungarotoxin (Bungarus multicinctus) (UniProt P60615). The experiment in a line: compounds binding labelled alpha-BTX control protein – biochemical, small-molecule microarray, Alexa647 label, 635/667 nm fluorescence, artefact control for SMM control protein annotation, profiling panel (AID 1117). The settings on record: alpha-BTX-A647 binding fluorescence, higher = more signal.

The target of assay [11] is Albumin (Bos taurus) (UniProt P02769). Kind of assay: compounds binding labelled BSA control protein – biochemical, small-molecule microarray, Alexa647 label, 635/667 nm fluorescence, artefact control for SMM control protein annotation, profiling panel (AID 1118).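 Note: score merges 667 nm emission intensity and signal-to-noise per printed compound spot.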 To be noted: BSA-A647 binding, fluorescence 635 nm, higher = more signal.
Chain of Albumin (Bos taurus) (P02769 whole entry, looked up): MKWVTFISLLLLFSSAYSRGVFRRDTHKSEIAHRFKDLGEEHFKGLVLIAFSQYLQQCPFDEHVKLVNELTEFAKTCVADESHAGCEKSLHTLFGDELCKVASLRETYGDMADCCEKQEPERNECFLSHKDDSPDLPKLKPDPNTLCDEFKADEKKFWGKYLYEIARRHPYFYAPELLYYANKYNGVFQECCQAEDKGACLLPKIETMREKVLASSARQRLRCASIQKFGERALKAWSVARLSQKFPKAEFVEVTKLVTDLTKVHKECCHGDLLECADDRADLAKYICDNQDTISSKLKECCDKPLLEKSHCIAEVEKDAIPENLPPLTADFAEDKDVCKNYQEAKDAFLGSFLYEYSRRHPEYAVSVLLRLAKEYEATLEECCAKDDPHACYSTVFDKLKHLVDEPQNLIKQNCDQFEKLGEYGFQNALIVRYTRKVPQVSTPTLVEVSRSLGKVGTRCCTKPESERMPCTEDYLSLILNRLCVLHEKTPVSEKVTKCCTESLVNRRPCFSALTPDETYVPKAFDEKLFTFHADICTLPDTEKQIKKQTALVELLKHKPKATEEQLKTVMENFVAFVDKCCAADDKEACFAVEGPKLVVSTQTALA
A short description of assay [12]: probe aXIP binding to arrayed compounds – biochemical, NeuroSMM set, 635/667 nm fluorescence, primary screen (AID 1119).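 Note: probe is the protein aXip251-270 applied at 1 µg/mL to compound-printed slides; binding of probe to printed compounds measured as 667 nm fluorescence plus signal to noise.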 The settings on record: small-molecule microarray, higher = more signal, called active from +8 up or from −8 down.
Assay [13] can be described thus: probe aNOTCH3 binding on compound microarray – biochemical, small-molecule microarray, 635/667 nm fluorescence, primary screen (AID 1120).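 Note: probe is a biotin-tagged antibody raised against NOTCH3 rather than NOTCH3 protein; score merges spot fluorescence near 667 nm with spot signal to noise.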 To be noted: higher = more signal.
Assay [14] is described as follows: probe aNOTCH2 binding on compound microarray – biochemical, small-molecule microarray, 635/667 nm fluorescence, primary screen (AID 1121).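 Note: score merges feature fluorescence read at 667 nm with its signal to noise.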 To be noted: higher = more signal.
In assay [15] the target is Carbonic anhydrase 2 (Homo sapiens) (UniProt P00918). Kind of assay: compounds binding carbonic anhydrase 2 – biochemical, small-molecule microarray, Alexa647-labelled CAII, profiling panel (AID 1122). To be noted: CAII-A647 binding fluorescence, higher = more signal.
Assay [16] can be described thus: COS7 lysate on small-molecule microarray, probe aHis, 635 nm (AID 1123).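 Note: z-score combines 667nm fluorescence intensity with signal-to-noise per printed compound spot.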 The settings on record: COS7 cell lysate, fluorescence, higher = more signal.
A short description of assay [17]: probe aLAP1 signal on lysate-treated microarray – cell lysate, small-molecule microarray, COS7 lysate, primary screen (AID 1124).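 Note: lysate comes from COS7 cells expressing LAP1 and is applied at 0.3 µg/mL; score merges spot fluorescence near 667 nm with signal-to-noise over triplicate slides.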 To be noted: probe aLAP1, fluorescence, higher = more signal.
Assay [18] has as its system Sam68 (KHDRBS1). Kind of assay: compounds binding KHDRBS1 protein – biochemical, small-molecule microarray, 635 nm fluorescence, primary screen (AID 1125).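 Note: score merges 667 nm channel intensity with signal to noise over triplicate slides.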 The settings on record: higher = more signal.
The test system of assay [19] is Chordin-like protein 2 (CHRDL2). Kind of assay: compounds binding chordin-like 2 – biochemical, small-molecule microarray, 635 nm fluorescence, primary screen (AID 1126).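 Note: printed compound slides probed with Chrdl2 protein at 4 µg/mL for 1 h at 4 C; score merges 667 nm emission intensity with signal to noise over three replicate slides.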 The settings on record: fluorescence 635 nm, higher = more signal.
Assay [20] deals with Concanavalin-A (Canavalia ensiformis) (UniProt P02866). Kind of assay: compounds binding concanavalin A lectin – biochemical, small-molecule microarray, Alexa647 label, 635 nm, artefact control for SMM control protein annotation, primary screen (AID 1127).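 Note: z combines 667 nm emission intensity with signal-to-noise across three replicate slides.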 To be noted: ConA-A647 binding fluorescence, higher = more signal.
Chain of Concanavalin-A (Canavalia ensiformis) (P02866 whole entry, looked up): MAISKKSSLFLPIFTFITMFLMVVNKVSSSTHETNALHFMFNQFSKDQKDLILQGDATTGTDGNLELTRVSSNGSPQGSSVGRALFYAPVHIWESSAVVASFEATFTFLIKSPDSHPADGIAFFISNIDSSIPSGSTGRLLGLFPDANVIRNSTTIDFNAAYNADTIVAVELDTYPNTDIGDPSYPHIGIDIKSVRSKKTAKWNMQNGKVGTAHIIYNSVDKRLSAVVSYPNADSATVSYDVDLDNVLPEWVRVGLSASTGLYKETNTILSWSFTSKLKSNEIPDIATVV

The source made the active and inactive calls.

Chain of Left-right determination factor 2 (Homo sapiens) (O00292 whole entry, looked up): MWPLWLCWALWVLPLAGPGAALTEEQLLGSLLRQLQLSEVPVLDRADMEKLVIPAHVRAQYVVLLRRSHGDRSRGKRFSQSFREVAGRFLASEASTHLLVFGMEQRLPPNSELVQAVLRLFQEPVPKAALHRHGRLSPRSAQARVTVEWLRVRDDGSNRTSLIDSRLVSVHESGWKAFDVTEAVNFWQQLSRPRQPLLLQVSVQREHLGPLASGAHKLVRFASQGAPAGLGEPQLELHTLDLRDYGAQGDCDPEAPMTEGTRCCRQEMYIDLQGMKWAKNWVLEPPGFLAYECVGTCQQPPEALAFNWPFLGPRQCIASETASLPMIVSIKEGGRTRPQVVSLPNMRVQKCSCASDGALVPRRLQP
Chain of Torsin-1A-interacting protein 1 (Homo sapiens) (Q5JTV8 whole entry, looked up): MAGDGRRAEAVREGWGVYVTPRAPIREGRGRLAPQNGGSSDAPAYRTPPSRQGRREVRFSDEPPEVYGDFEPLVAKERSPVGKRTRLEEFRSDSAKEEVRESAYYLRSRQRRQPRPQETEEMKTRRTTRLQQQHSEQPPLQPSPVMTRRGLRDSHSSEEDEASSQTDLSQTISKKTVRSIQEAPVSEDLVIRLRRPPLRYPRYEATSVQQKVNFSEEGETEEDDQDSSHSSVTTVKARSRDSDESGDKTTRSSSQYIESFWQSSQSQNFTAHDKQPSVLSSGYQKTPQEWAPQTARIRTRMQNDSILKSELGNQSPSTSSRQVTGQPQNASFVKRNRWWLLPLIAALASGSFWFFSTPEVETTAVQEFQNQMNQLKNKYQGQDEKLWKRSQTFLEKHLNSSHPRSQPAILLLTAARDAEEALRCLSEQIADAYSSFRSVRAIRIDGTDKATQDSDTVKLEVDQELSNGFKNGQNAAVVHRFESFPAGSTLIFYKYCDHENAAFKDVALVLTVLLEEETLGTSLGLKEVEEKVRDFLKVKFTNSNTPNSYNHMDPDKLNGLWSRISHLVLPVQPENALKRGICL
Chain of Alpha-bungarotoxin (Bungarus multicinctus) (P60615 whole entry, looked up): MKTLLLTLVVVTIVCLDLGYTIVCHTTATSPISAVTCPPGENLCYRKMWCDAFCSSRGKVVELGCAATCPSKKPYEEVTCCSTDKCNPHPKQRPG

Consider `CC(=O)OC[C@H]1O[C@H](CC=NO[C@@H](C)c2cc(-c3c(C)cc(C)cc3C)no2)C=C[C@@H]1OC(C)=O`, for which the composite z-score in assay [1] is -0.0612; in assay [3], -0.111; in assay [4], -0.176; in assay [5], 0.0084; in assay [6] it was -0.208; in assay [7] it was -0.223. The composite z-score in assay [8] is -0.135; in assay [9], -0.502; in assay [10], 0.753; in assay [11] it was 0.211; in [13], -0.0984; in assay [14], -0.0532. For the same compound, the composite z-score is -0.273 in [15]; -0.447 in assay [16]; 0.234 in assay [17]; -0.177 in assay [18]; 0.236 in assay [19]; 0.105 in assay [20]. In addition, the z-score in assay [2] is -0.83. Further, the composite Z-score in [12] was 0.209 (inactive).

As for `COC(=O)CC=C1c2ccccc2[C@H](OC)[C@H]1C`, the composite z-score in [1] was -0.887; in assay [3], 0.398; in assay [4], -0.452; in assay [5], -0.746; in [6], -0.0981; in assay [7], -0.138. For the same compound, the composite z-score in assay [8] was -0.172; in assay [9], -0.035; in assay [10], -0.545; in [11], -0.8; in [13] it was 0.0026; in assay [14] it was -0.0614. In addition, the composite z-score is -0.36 in assay [15]; -0.316 in [16]; -0.441 in assay [17]; -0.742 in assay [18]; 0.523 in assay [19]; -0.334 in assay [20]. Also, the z-score in assay [2] was -0.154. The composite Z-score in assay [12] is 0.272 (inactive).

As for `CC(CCN1CCc2nc(-c3ccccc3)c(-c3ccccc3)cc2C1)=NOC(C)CN1CCCc2nc(C)c(C)cc21` (stereo not given), the composite z-score in assay [1] is 1.39; in [3] it was 0.848; in assay [4], 0.637; in assay [5] it was -0.0431; in assay [6], 0.0017; in [7], 0.267. Besides, the composite z-score in [8] is 0.378; in [9] it was 0.825; in assay [10], 1.03; in [11] it was 0.682; in [13], 0.233; in assay [14] it was -0.0278. For the same compound, the composite z-score in [15] stood at 0.369; in assay [16], 1.09; in assay [17] it was 0.506; in assay [18] it was 1.29; in [19] it was 0.219; in assay [20], 1.08. The z-score in assay [2] is -3.08. Besides, the composite Z-score in assay [12] is 0.944 (inactive).

On to `C[C@@H](c1ccccc1)N1C(=O)[C@H]2[C@H]3[C@H](O)[C@H](O)CC(=NOC[C@@H](O)COCc4ccco4)[C@H]3CC[C@H]2C1=O`, for which the composite z-score is -0.788 in assay [1]; 0.858 in assay [3]; -0.858 in [4]; -1.65 in [5]; -0.196 in [6]; 0.0952 in assay [7]. The composite z-score was -0.285 in assay [8]; -0.175 in [9]; -0.0662 in assay [10]; -0.0559 in assay [11]; 0.106 in assay [13]; -0.189 in [14]. Also, the composite z-score in assay [15] was -0.578; in assay [16], -0.795; in assay [17], 0.565; in [18] it was -0.382; in assay [19] it was 1.51; in assay [20], -0.832. Also, the z-score in assay [2] is -0.978. The composite Z-score in assay [12] was -0.0004 (inactive).

As to `O=C(NCCC[N+]1=CC=NC1c1ccccc1)N1CCCc2nc(-c3ccc(Br)cc3)ccc21` (stereo not given), the composite z-score in assay [1] is 0.107; in assay [3], 0.498; in assay [4], 0.626; in assay [5], 0.0894; in [6] it was -0.0145; in [7] it was 0.0141. The composite z-score was 0.0481 in assay [8]; 0.0439 in assay [9]; -0.436 in assay [10]; 0.452 in assay [11]; -0.222 in [13]; -0.119 in [14]. For the same compound, the composite z-score was -0.0214 in assay [15]; -0.382 in [16]; -0.264 in [17]; 0.152 in [18]; 0.421 in assay [19]; 0.605 in [20]. This compound also displayed a z-score in assay [2] of -3.49. Further, the composite Z-score in [12] was 0.762 (inactive).

Take `CCCCOC(OCCCC)C(O)CSc1ccc2ccccc2c1` (stereo not given): the composite z-score in assay [1] is 0.711; in assay [3], 0.64; in assay [4], -0.24; in assay [5], -0.19; in assay [6], -0.0441; in assay [7], 0.171. Further, the composite z-score in [8] was -0.0281; in assay [9], 0.506; in [10] it was 0.086; in [11], -0.196; in assay [13], 0.0669; in assay [14] it was -0.0682. The composite z-score in assay [15] was 0.028; in assay [16], 0.125; in assay [17], -0.0593; in [18], 1.02; in assay [19], 0.537; in [20], 0.196. The z-score in assay [2] was found to be 0.0395. Also, in [12], the composite Z-score was -0.444 (inactive).

The values are drawn from PubChem BioAssay.
